A short description of experiment [1]: qHTS assay to identify small molecule agonists of the estrogen receptor alpha (ER-alpha) signaling pathway in the presence of an antagonist - cell viability counter screen (AID 1259386).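 Also: series mostly up to about 92 µM; cells exposed to compounds for 22 h at 37 °C before the viability read; nearly all actives have a fitted effect of over 30% in size.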 In short, it runs like this: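 VM7Luc4E2 cells (endogenous full-length ER-alpha, 4×ERE-luciferase) were held 5 days in phenol red-free medium with 10% charcoal-stripped FBS, plated, then given 10.0nM ICI-182,780 and compounds at 15 concentrations for 22hr at 37C; viability read by CellTiter-Fluor fluorescence.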
A general note: Quantitative high-throughput screening tests each substance at several concentrations.

Experiment [2] concerns the target Progesterone receptor (Homo sapiens) (UniProt P06401). Put plainly: qHTS assay to identify small molecule agonists of the progesterone receptor (PR) signaling pathway (AID 1346784; calls by dose curve; also: nearly all actives have a fitted effect of over 30% in size). A digest of the protocol: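 PR-UAS-bla HEK 293T cells carrying a UAS-driven beta-lactamase reporter were seeded in medium with 2% charcoal-stripped FBS, preincubated 6 hr at 37C, then exposed to compounds in DMSO for 16 hr; agonism was read by LiveBLAzer B/G FRET fluorescence.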

For experiment [3] the target is unchanged. The experiment in a line: qHTS assay to identify small molecule antagonists of the progesterone receptor (PR) signaling pathway (AID 1346795; active = well fitted inhibition curve with a large enough effect in the signal ratio in the repeat runs, not every such curve was filed as active; the % refers to the signal ratio). A digest of the protocol:
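PR-UAS-bla HEK293T cells carrying a UAS-driven beta-lactamase reporter were plated in medium with 2% charcoal-stripped FBS and rested 6 hr at 37C. Compounds were added with 1 nM R5020 (final) for 16 hr, then FRET substrate loaded 2 hr at room temperature.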

Experiment [4] can be described thus: qHTS assay to identify small molecule antagonists of the progesterone receptor (PR) signaling pathway - cell viability counter screen (AID 1346798). Also: series mostly up to about 92 µM; nearly all actives have a fitted effect of over 50% in size. In short, it runs like this: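 PR-UAS-bla HEK293T cells in medium with 2% charcoal-stripped FBS were treated with compounds plus R5020 for 16 hr at 37C. Cell viability was then read by CellTiter-Glo luminescence after 30 min at room temperature in the same wells.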

Experiment [5] can be described thus: qHTS assay to identify small molecule agonists of the progesterone receptor (PR) signaling pathway - cell viability counter screen (AID 1346799; calls by dose curve; also: nearly all actives have a fitted effect of over 45% in size). A digest of the protocol: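 PR-UAS-bla HEK293T cells, 3,000 per well in medium with 2% charcoal-stripped FBS, were preincubated 6 hr at 37C, then exposed to compounds for 16 hr; viability was read as CellTiter-Glo luminescence after 30 min at room temperature.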

Experiment [6] in a line: qHTS assay to identify small molecule antagonists of the TGF-beta/Smad signaling pathway - cell viability counter screen (AID 1346824). Also: nearly all actives have a fitted effect of over 50% in size. In short, it runs like this: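 SBE-bla HEK 293T cells, incubated overnight, then compound plus 0.25 ng/mL TGF-beta1 (stock added) for 5 hr at 37 C. Viability was read in the same wells by CellTiter-Glo luminescence after 30 min at room temperature.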

The nature of experiment [7]: qHTS assay to identify small molecule agonists of the TGF-beta/Smad signaling pathway - cell viability counter screen (AID 1346829). Also: top concentration of the series differs between compounds; nearly all actives have a fitted effect of over 45% in size. A digest of the protocol:
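Tox21 qHTS format: SBE-bla HEK 293T cells treated with DMSO-dissolved compounds for 5 hr; CellTiter-Glo luminescence after 30 min at room temperature.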

The target in experiment [8] is Thyrotropin-releasing hormone receptor (Homo sapiens) (UniProt P34981). The experiment in a line: qHTS assay to identify small molecule antagonists of the thyrotropin-releasing hormone receptor (TRHR) signaling pathway (AID 1346877; active = well fitted inhibition curve with a large enough effect in the repeat runs, not every such curve was filed as active; also: series mostly up to about 51 µM). A digest of the protocol:
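TRHR-expressing HEK293 cells were seeded, cultured 18 h at 37 °C, then loaded with calcium dye for 2 h. Compounds were pre-incubated 5 min at room temperature before 1 nM TRH (final) was added, and kinetic fluorescence was recorded for 3 min.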

Experiment [9] shares this target. Put plainly: qHTS assay to identify small molecule agonists of the thyrotropin-releasing hormone receptor (TRHR) signaling pathway (AID 1346891; calls by dose curve; also: series mostly up to about 58 µM). A digest of the protocol:
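TRHR-expressing HEK293 cells were plated 18 h at 37 °C/5% CO2, loaded with calcium dye 2 h at 37 °C, then given compound in DMSO; fluorescence was read kinetically for 3 min at 1 s intervals.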

Experiment [10] is described as follows: Human pregnane X receptor (PXR) small molecule agonists, qHTS cell viability counter screen (AID 1346977). Also: nearly all actives have a fitted effect of over 50% in size. Also: potency is read from the fitted curve at half-maximal effect. In short, it runs like this: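 PXR-Luc HepG2 cells in medium with 5% charcoal-stripped FBS were pre-incubated 5hr, then exposed to compounds for 24hr at 37C. Viability was read in the same wells by CellTiter-Fluor fluorescence, reagent added after 23hr with a 1hr incubation.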

Experiment [11] is described as follows: Caspase-3/7 induction in HepG2 cells by small molecules, qHTS assay (AID 1346978). Also: nearly all actives have a fitted effect of over 15% in size. In short, it runs like this: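 Wild-type HepG2 cells, 2,000/well, settled 5 hr at 37 C and 5% CO2, then compound-treated for 17 hr; caspase-3/7 activity read by luminescent Caspase-Glo 3/7 after 30 min at room temperature.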
Experiment [12] is described as follows: Caspase-3/7 induction in CHO-K1 cells by small molecules, qHTS cell viability counter screen (AID 1346979). Also: nearly all actives have a fitted effect of over 35% in size. Also: potency is read from the fitted curve at half-maximal effect. A digest of the protocol:
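Wild-type CHO-K1 cells were seeded at 1,500 per well, rested 5hr at 37 C, then exposed to compounds in DMSO. After 16hr, CellTiter-Fluor reagent was added and fluorescence read 1hr later as the viability measure.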

Experiment [13] in a line: Caspase-3/7 induction in CHO-K1 cells by small molecules, qHTS assay (AID 1346980). Also: nearly all actives have a fitted effect of over 15% in size. A digest of the protocol:
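Wild-type CHO-K1 cells exposed to compounds for 17hr at 37 C, 5% CO2. Caspase-3/7 activity then measured by Caspase-Glo 3/7 luminescence after 30min at room temperature.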

The nature of experiment [14]: Caspase-3/7 induction in HepG2 cells by small molecules, qHTS cell viability counter screen (AID 1346981). Also: nearly all actives have a fitted effect of over 30% in size. Also: potency is read from the fitted curve at half-maximal effect. In short, it runs like this: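 Wild-type HepG2 cells (2,000/well) were allowed to settle for 5 hr at 37 C, 5% CO2, then dosed with compounds in DMSO by pin transfer. After 16 hr at 37 C, CellTiter-Fluor was added and fluorescence read 1 hr later.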
Experiment [15] has as its target Nuclear receptor subfamily 1 group I member 2 (Homo sapiens) (UniProt O75469). Put plainly: Human pregnane X receptor (PXR) small molecule agonists, qHTS assay (AID 1346982). Also: nearly all actives have a fitted effect of over 35% in size. A digest of the protocol: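 PXR-Luc HepG2 cells (CYP3A4 promoter-driven luciferase) were seeded in medium with 5% charcoal-stripped FBS, left 5 hr at 37 C, then exposed to compounds in DMSO for 24 hr. Luminescence was read after ONE-Glo addition.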

Experiment [16] has as its target Acetylcholinesterase (Homo sapiens) (UniProt P22303). Put plainly: Acetylcholinesterase (AChE) small molecule antagonists: colormetric cell-based qHTS assay (AID 1347395; calls by dose curve; also: nearly all actives have a fitted effect of over 30% in size). In short, it runs like this: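 SH-SY5Y cells, plated overnight at 37 C, were exposed to compounds for 30 min at 37 C and 5% CO2. Acetylthiocholine plus DTNB was then added, and thiocholine from endogenous AChE was quantified colorimetrically after 90 min at 37 C.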

Experiment [17] can be described thus: qHTS assay to identify small molecule agonists of the TGF-beta/Smad signaling pathway (AID 1346859; active = well fitted activation curve with a large enough effect in the signal ratio in the repeat runs, not every such curve was filed as active; the % refers to the signal ratio; also: series mostly up to about 77 µM). In short, it runs like this:
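HEK 293T cells stably carrying a beta-lactamase reporter driven by the Smad binding element were seeded overnight, exposed to DMSO-dissolved compounds for 5 hr at 37 C, 5% CO2, then loaded with FRET substrate for 2 hr at room temperature.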

“And” between values parts separate entries of the source, which are not always exact repeats. Equal values may be shown once. Unmarked numbers belong to inactive results. Results filed as inconclusive are left out. The source made the active and inactive calls. Unless noted, calls follow the shape of the dose curve; as a rule, active = well fitted curve in the direction sought with a large enough effect in the repeat runs; inconclusive = weak or mixed curves; inactive = no such curve, though single readings can be large; an effect the other way counts as inactive or inconclusive.

Chain of Thyrotropin-releasing hormone receptor (Homo sapiens) (P34981 whole entry, looked up): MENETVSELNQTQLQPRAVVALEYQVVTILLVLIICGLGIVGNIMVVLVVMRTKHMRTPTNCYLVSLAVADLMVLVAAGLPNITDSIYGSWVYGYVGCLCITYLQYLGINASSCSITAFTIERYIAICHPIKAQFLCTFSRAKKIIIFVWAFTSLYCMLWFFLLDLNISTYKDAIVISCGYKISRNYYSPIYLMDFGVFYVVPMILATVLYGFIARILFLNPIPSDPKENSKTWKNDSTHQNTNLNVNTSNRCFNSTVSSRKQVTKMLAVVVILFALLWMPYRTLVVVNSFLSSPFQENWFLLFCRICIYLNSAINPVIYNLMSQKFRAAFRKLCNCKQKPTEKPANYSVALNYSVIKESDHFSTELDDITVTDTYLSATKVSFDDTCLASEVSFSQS
Chain of Progesterone receptor (Homo sapiens) (P06401 whole entry, looked up): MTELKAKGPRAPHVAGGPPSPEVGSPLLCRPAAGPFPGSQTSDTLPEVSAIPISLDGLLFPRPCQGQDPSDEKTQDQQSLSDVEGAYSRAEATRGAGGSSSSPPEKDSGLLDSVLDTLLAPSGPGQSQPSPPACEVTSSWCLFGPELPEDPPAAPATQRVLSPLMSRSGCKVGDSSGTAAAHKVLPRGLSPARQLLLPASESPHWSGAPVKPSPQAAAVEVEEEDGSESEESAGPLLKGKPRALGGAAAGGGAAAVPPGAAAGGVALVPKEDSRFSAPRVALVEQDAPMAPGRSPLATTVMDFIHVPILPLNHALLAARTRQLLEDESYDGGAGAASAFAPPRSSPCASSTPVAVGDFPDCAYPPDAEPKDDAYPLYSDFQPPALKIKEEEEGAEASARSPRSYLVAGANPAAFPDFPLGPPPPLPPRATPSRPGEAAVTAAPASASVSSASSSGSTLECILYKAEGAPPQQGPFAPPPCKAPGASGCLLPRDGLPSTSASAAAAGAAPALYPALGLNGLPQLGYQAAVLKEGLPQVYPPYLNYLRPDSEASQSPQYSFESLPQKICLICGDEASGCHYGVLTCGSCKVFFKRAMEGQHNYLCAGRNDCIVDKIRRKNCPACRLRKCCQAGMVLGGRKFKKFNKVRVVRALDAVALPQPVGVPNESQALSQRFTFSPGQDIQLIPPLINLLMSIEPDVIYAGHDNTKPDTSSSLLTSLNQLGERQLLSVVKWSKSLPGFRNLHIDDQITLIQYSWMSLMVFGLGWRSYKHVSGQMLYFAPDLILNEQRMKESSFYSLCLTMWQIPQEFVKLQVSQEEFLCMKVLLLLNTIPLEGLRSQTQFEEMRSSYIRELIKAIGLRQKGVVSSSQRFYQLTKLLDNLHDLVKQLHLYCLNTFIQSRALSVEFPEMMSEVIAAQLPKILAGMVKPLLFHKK
Chain of Acetylcholinesterase (Homo sapiens) (P22303 whole entry, looked up): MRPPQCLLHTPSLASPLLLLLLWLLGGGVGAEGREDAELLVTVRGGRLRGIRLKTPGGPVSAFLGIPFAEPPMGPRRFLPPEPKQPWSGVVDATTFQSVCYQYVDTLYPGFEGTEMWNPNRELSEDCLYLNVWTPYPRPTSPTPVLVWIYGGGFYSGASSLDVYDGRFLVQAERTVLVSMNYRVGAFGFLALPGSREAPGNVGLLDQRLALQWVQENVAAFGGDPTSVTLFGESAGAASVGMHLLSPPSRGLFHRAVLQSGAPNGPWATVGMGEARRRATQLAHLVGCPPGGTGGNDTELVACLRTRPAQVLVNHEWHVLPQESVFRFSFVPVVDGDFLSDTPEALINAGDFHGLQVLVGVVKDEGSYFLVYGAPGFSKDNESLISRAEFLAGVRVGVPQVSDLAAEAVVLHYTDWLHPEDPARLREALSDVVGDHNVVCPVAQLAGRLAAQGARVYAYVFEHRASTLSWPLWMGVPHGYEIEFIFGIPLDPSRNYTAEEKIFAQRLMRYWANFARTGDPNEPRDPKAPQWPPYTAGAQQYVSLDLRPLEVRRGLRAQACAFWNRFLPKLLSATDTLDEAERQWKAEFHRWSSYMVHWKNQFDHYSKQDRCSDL
Chain of Nuclear receptor subfamily 1 group I member 2 (Homo sapiens) (O75469 whole entry, looked up): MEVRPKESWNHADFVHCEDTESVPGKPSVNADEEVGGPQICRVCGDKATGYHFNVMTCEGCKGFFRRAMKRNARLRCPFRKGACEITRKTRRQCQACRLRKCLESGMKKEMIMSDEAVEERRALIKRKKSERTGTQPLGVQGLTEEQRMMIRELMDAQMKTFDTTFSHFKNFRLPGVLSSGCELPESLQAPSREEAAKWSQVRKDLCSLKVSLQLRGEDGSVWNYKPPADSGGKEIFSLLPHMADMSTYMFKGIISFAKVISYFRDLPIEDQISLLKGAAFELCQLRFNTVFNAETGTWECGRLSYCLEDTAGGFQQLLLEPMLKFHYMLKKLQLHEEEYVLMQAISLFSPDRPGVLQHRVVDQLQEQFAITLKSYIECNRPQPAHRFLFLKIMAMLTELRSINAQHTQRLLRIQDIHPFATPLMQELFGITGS

Regarding `Nc1cc(Cl)cc(C(=O)O)c1Cl`, the Potency entry in experiment [1], in experiment [2], in experiment [3], in experiment [4], in [5] and in [6] was “inactive” throughout. Besides, the Potency entry in [7], in experiment [8], in [10], in experiment [11], in experiment [12] and in experiment [13] was “inactive” each time. Moreover, the Potency result in experiment [14], in experiment [15] and in experiment [16] was “inactive” in each case. Also, the compound was called inactive in experiment [9].

As to `CCOP(=O)(SC(C)CC)N1CCSC1=O` (configuration not stated), the Potency entry in experiment [1], in [2], in [3], in experiment [4], in [5] and in experiment [6] was “inactive” in each case. The Potency result in experiment [7], in experiment [8], in [10], in experiment [11], in experiment [12] and in [13] was “inactive” throughout. Besides, the Potency result in experiment [14] and in experiment [16] was “inactive” throughout. The compound was classed as inactive in experiment [9].

With `CN1CC[C@]23c4c5ccc(O)c4O[C@H]2[C@@H](O)CC[C@H]3[C@H]1C5`, the Potency result in experiment [1], in [2], in [3], in experiment [4], in experiment [6] and in experiment [7] was “inactive” each time. The Potency result in experiment [8], in experiment [10], in experiment [11], in [12], in experiment [13] and in experiment [14] was “inactive” throughout. Also, the Potency result in experiment [15] and in experiment [16] was “inactive” each time. The call in experiment [9] was inactive.

With `Oc1cccc(Cl)c1`, the Potency result in [1], in [2], in experiment [3], in experiment [4], in experiment [5] and in experiment [7] was “inactive” in each case. Besides, the Potency result in [8], in [10], in experiment [11], in experiment [12], in experiment [13] and in experiment [14] was “inactive” throughout. Also, the Potency entry in experiment [16] was “inactive”. Besides, the outcome in [17] and in experiment [9] was inactive.

As to `CC(C)CCCCCCCOC(=O)c1ccccc1C(=O)OCCCCCCCC(C)C`, the Potency result in experiment [1], in experiment [2], in [3], in experiment [4], in [6] and in experiment [7] was “inactive” each time. In addition, the Potency entry in experiment [8], in experiment [10], in experiment [11], in experiment [12], in experiment [13] and in [14] was “inactive” throughout. Also, the Potency entry in experiment [15] and in experiment [16] was “inactive” throughout. The compound was classed as inactive in [17] and in [9].

As for `C[C@@H]1C[C@@H]([C@H](O)CC2CC(=O)NC(=O)C2)C(=O)[C@@H](C)C1`, the Potency entry in experiment [1], in [2], in experiment [4], in [5], in [6] and in experiment [7] was “inactive” throughout. The Potency result in experiment [8], in experiment [11] and in experiment [13] was “inactive” each time. Further, the call in experiment [17] and in experiment [9] was inactive. Besides, the Potency is 342 nM (active) and 1.22 µM (active) and 1.19 µM (active) in experiment [10]; 24.2 nM (active) and 68.6 nM (active) and 188 nM (active) in [12]; 121 nM (active) and 1.72 µM (active) and 750 nM (active) in experiment [14].

As for `O=C(NCNC(=O)NC1C(=O)NC(=O)N1CO)NC1C(=O)NC(=O)N1CO` (configuration not stated), the Potency entry in experiment [1], in [2], in experiment [3], in experiment [6], in experiment [7] and in experiment [8] was “inactive” each time. In addition, the Potency entry in experiment [11], in experiment [12], in experiment [13] and in experiment [14] was “inactive” in each case. Moreover, the compound was classed as inactive in experiment [17] and in experiment [9].

As for `OCCCl`, the Potency entry in experiment [1], in experiment [2], in [3], in [5], in [6] and in experiment [7] was “inactive” throughout. For the same compound, the Potency entry in [10], in [11], in experiment [12], in experiment [13], in experiment [14] and in experiment [15] was “inactive” each time. The Potency entry in experiment [16] was “inactive”. The result in [17] was inactive.
